Results filed as inconclusive are left out. Active and inactive are the calls of the source. The call rests on the fitted dose curve.

The experiment can be described thus: qHTS for Inhibitors of the Functional Ribonucleoprotein Complex (vRNP) of Lassa (LASV) Arenavirus: LASV Confirmatory Screen - GLuc reporter signal. The note with it: LASV minigenome vRNP, Gaussia luciferase reporter; series mostly up to 53.9 µM; activity, negative = inhibition: at the top concentration.
In the case of `CC12C(=O)OC(=O)C1(C)C1CCC2O1` (configuration not stated), the Potency was 9.68 µM (active).

For the compound `Cn1cc(-c2ccncc2)c(-c2ccc(OCc3ccc4ccccc4n3)cc2)n1`, the Potency was 24.3 µM (active).

For the compound `C=C(C)C1Cc2c(ccc3c2OC2COc4cc(OC)c(OC)cc4C2C3=O)O1` (configuration not stated), the Potency was 0.0217 µM (active).

As to `CC(O)(P(=O)(O)O)P(=O)(O)O`, the “activity, negative = inhibition” value was -2.68% (inactive).

`CC[C@@H](C(=O)O)[C@@H]1O[C@@H]([C@@H](C)[C@H](O)[C@H](C)C(=O)[C@H](CC)[C@H]2O[C@]3(C=C[C@@H](O)[C@]4(CC[C@@](C)([C@H]5CC[C@](O)(CC)[C@H](C)O5)O4)O3)[C@H](C)C[C@@H]2C)[C@@H](C)C[C@@H]1C`: the Potency was 0.157 µM (active).

Regarding `O=C(CCCN1CCN(c2ccc(F)cc2)CC1)NC1c2ccccc2CSc2ccccc21` (configuration not stated), the “activity, negative = inhibition” value is -7.57% (inactive).

Take `C=C1CC[C@@H]2[C@](C)(CO)[C@H](O)CC[C@@]2(C)[C@@H]1/C=C/C1=CCOC1=O`: the Potency is 21.7 µM (active).

As to `Clc1nccc2c1ccc1ccccc12`, the “activity, negative = inhibition” value is -9.94% (inactive).

On to `CC(C)=CCC/C(C)=C/CC/C(C)=C/CC[C@]1(C)CCc2c(C)c(O)c(C)c(C)c2O1`, for which the activity, negative = inhibition is -9.56% [at 6 µM] (inactive).

As to `Cc1cccc(-c2[nH]c(C(C)(C)C)nc2-c2ccc3c(c2)OCO3)n1`, the Potency is 3.43 µM (active).

Turning to `COCCOC(=O)C1=C(C)NC(C)=C(C(=O)OC/C=C/c2ccccc2)C1c1cccc([N+](=O)[O-])c1` (configuration not stated), the Potency is 27.3 µM (active).

On to `COC(=O)c1nc(Cl)c(Cl)nc1N`, for which the Potency was 4.85 µM (active).

The values above are taken from PubChem BioAssay AID1347087 (National Center for Advancing Translational Sciences (NCATS), 2019).
